# Source: PubChem
# KAT2A inh = qHTS Assay for Inhibitors of GCN5L2 | Histone acetyltransferase KAT2A (Homo sapiens), Q92830 | GCN5L2 HAT assay, ThioGlo1 CoA-SH fluorescence | Potency, µM (titrated, usually from 58.9 µM), inactives show at the highest dose activity change, negative = inhibition, most hits filed as inhibitors | 0.21% of 390,000 active | AID 504327, 2011
#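 ThioGlo1-coupled HAT assay: 20nM GCN5L2, 70uM acetyl-CoA, 75uM H3(1-25) peptide, pH 7.5. Fluorescence read at 340/540nm at start and after 20 min at room temperature.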
# TDP1 block = qHTS Assay for Inhibitors of Tyrosyl-DNA Phosphodiesterase (TDP1). 0.28% of 350,000 active. Tyrosyl-DNA phosphodiesterase 1 (Homo sapiens), Q9NUW8. recombinant TDP1, AlphaScreen DNA substrate cleavage. Potency, µM (doses to about 130 µM), for the others: at the top dose activity change, negative = inhibition, usual class: inhibitors; also: nearly all actives have a fitted effect of over 40% in size
#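 Compounds were preincubated with Tdp1 (1 nM final) for 15 min at room temperature before substrate (15 nM final) started a 5 min reaction; beads (10 ug/ml final) were then added for 10 min before AlphaScreen detection.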
# RGS4 inh = Inhibitors of Regulator of G Protein Signaling (RGS) 4: qHTS. Regulator of G-protein signaling 4 (Homo sapiens), P49798. Transcreener GDP fluorescence polarization, RGS4-accelerated GTP hydrolysis. Potency, µM (titrated, usually from 114 µM), inactives show top-dose activity change, negative = inhibition, most hits filed as inhibitors. 0.039% of 390,000 active; also: nearly all actives have a fitted effect of over 75% in size
#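 MLSMR compounds (23 nl, pin-transferred) preincubated 10 min at room temperature with a 500nM (2x) first reagent, then RGS4 at 900nM (2x) plus Transcreener GDP mix added; fluorescence polarization (620/688 nm) read before and after 90 min at 30 °C.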
# APE1 inh = qHTS Assay for Inhibitors of the Human Apurinic/apyrimidinic Endonuclease 1 (APE1); DNA repair nuclease/redox regulator APEX1 (Homo sapiens), P27695; recombinant APE1, TAMRA/BHQ-2 abasic DNA cleavage fluorescence; Potency, µM (doses to about 65.8 µM), for the others: top-dose activity change, negative = inhibition, usual class: inhibitors; 0.35% of 350,000 active; AID 2517, 2012;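 also: plate controls were vehicle for no effect and reference inhibitor for full effect; nearly all actives have a fitted effect of over 55% in size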
#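 Substrate: short duplex with […] THF abasic site, 5'-TAMRA and 3'-BHQ-2, 50 nM final. APE1 at 0.75 nM, preincubated 15 min RT with compound. Fluorescence increase from first to third read measured activity.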
# BLM inh = qHTS Assay for Inhibitors of Bloom's syndrome helicase (BLM); RecQ-like DNA helicase BLM (Homo sapiens), P54132; recombinant BLM DNA unwinding, fluorescence dequenching; Potency, µM (top dose mostly 56.1 µM), for inactives: at the top dose activity change, negative = inhibition, most hits filed as inhibitors; 0.2% of 350,000 active;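 also: plate controls were vehicle for no effect and no enzyme for full effect; nearly all actives have a fitted effect of over 35% in size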
# Target sequence (P54132 whole entry, looked up): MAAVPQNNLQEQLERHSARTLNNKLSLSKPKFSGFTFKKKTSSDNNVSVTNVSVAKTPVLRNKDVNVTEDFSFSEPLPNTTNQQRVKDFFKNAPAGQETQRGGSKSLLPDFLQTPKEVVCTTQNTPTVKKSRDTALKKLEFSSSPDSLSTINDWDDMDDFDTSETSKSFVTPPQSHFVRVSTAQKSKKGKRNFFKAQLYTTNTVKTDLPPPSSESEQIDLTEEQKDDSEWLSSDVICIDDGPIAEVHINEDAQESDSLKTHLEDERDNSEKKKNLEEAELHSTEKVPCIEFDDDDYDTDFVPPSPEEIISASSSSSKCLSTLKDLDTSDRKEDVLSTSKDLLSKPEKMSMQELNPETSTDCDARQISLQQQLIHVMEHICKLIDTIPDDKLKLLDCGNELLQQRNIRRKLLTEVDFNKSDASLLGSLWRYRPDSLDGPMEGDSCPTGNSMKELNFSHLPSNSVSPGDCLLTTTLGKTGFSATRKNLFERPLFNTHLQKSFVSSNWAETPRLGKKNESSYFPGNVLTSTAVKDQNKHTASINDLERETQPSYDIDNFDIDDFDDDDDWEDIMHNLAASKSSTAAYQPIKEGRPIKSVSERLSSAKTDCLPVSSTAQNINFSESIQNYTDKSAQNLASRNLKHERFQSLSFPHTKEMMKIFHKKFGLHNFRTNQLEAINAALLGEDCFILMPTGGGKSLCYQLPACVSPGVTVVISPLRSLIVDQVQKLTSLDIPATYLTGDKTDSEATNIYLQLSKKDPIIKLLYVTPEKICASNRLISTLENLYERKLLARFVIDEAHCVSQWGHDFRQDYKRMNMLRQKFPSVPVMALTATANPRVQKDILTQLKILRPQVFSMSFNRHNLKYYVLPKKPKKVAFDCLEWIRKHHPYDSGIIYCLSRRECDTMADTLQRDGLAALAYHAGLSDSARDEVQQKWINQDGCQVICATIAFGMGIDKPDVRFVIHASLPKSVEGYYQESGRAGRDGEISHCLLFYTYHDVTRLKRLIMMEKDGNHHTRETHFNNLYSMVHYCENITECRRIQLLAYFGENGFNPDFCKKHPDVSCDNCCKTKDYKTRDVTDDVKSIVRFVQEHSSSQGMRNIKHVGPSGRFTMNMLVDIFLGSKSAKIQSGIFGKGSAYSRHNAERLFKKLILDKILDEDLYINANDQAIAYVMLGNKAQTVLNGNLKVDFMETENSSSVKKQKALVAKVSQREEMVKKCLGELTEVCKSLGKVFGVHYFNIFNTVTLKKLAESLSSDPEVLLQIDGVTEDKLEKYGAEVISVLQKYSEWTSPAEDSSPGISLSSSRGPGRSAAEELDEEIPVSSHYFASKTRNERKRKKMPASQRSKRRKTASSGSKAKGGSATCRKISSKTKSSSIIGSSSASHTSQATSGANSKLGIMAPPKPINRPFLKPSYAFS
# RECQ1 helicase = qHTS Assay for Inhibitors of RecQ-Like Dna Helicase 1 (RECQ1); ATP-dependent DNA helicase Q1 (Homo sapiens), P46063; RECQ1 DNA unwinding, red fluorescence kinetic read; Potency, µM (doses to about 57.3 µM), for the others: at the top dose activity, negative = inhibition, usual class: inhibitors; 0.54% of 240,000 active; AID 2549, 2010;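 also: plate controls were vehicle for no effect and no enzyme for full effect; nearly all actives have a fitted effect of over 30% in size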
#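 RECQ1T1 50 nM; forked duplex (20 bp + 30-nt ss tails) 200 nM, ATP 2 mM final; pH 8.0, 2 mM MgCl2, 2.5 ug/ml poly(dI-dC); 15 min compound preincubation; discontinuous kinetic read over 2 h at RT.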
# The depositor's hits bear a star; i = inactive; ? = inconclusive; nt = no result given; ! = not confirmed by another sample. A selection: hits, their analogues and other compounds. The true share with any hit is near 0.87%. Calls follow the shape of the dose curve; as a rule, active = well fitted curve in the direction sought with a large enough effect; inconclusive = small, poorly fitted or top-dose-only effect, or another doubt; inactive = no such curve, though single readings can be large; an effect the other way counts as inactive or inconclusive. Unless noted, % is scaled to controls: 0 for no effect and ±100 for the full control effect; potency is read from the fitted curve at half-maximal effect.
SMILES,KAT2A inh,TDP1 block,RGS4 inh,APE1 inh,BLM inh,RECQ1 helicase
COCCCn1c(=O)/c(=C\c2ccc(OC(F)F)c(OC)c2)s/c1=C(/C#N)C(=O)NCCOC,-3.1%,0.0%,6.9%,13.5%,-2.6%,12.5%
COC(=O)c1sc(-c2cccs2)cc1NC(=O)/C=C/C(=O)O,-12.7%,0.0%,-15.8%,-3.2%,15.8µM*,-6.6%
COc1cccc(Cn2ncc3c4sc(B(O)O)cc4n(C)c3c2=O)c1,6.3%,nt,nt,9.47µM*,nt,nt
C=CCC(C)(O)c1cccc(C(F)(F)F)c1 (stereo not drawn),nt,6.9%,nt,3.7%,3.4%,-5.5%
NC(=O)C1CCN(c2nc(-c3ccc(Cl)cc3)cs2)CC1,nt,nt,nt,4.6%,nt,nt
COc1ccccc1N1C(=N)S/C(=C\c2ccc(-c3ccccc3C(=O)O)o2)C1=O,-12.0%,11.2µM*,-21.0%,28.2µM*,1.6%,?
O=C(COC(=O)/C=C/c1ccco1)NC1CCCCC1,-1.2%,50.1µM*,?,?,nt,nt
N=C(CC(O)COc1ccccc1-c1ccccc1)N1CCCCC1 (stereo not drawn),-5.6%,8.2%,nt,10µM*!,-8.8%,-18.6%
CCOC(=O)c1ccc(-n2cnc3c(c2=N)C(c2cccc(OC)c2)c2c(ccc4ccccc24)O3)cc1 (stereo not drawn),nt,2.6%,nt,nt,nt,nt
c1coc(CNc2nc(-c3cccs3)nc3ccccc23)c1,nt,1.3%,nt,nt,nt,nt
CCc1ccc(CN2CCC(CO)(CC3CCCCO3)CC2)o1 (stereo not drawn),17.8µM*,5.1%,-1.2%,2.7%,-0.6%,i
Cc1ccc2[nH]c(=O)c(CN(Cc3ccccc3)Cc3nnnn3Cc3ccco3)cc2c1,nt,2.3%,-30.3%,nt,nt,nt
Cn1cncc1C#Cc1c(C=O)n(C)c2ccccc12,-4.7%,56.2µM*,-21.4%,-8.2%,nt,nt
Cc1sc(NC(=O)/C=C/c2ccc3c(c2)OCO3)nc1-c1ccccc1,?,3.0%,9.9%,20.5%,-9.0%,-13.9%
O=C(C=Cc1ccco1)c1ccco1,nt,nt,-33.6%,nt,nt,nt
Cc1cc(/C=C2/C(=N)N3C(=NC2=O)SN=C3S(C)(=O)=O)c(C)n1-c1ccccc1F,22.4µM*,8.6%,-1.7%,23.2%,-11.3%,-27.7%
O=C1CN(C(=O)/C=C/c2ccco2)c2ccccc2N1,-10.3%,44.7µM*,-17.6%,?,-8.9%,-2.1%
CCOc1cc(/C=C2/SC(=S)NC2=O)ccc1OC(=O)c1ccco1,-27.9%,5.4%,-40.6%,13.6%,-8.7%,i
C=CCN(c1nc(C)c(Br)c(OC)n1)S(=O)(=O)c1ccc(C)cc1,-18.1%,50.1µM*,11.5%,1.8%,-7.1%,nt
O=C1CCc2cc(S(=O)(=O)Nc3ccccn3)ccc2N1,nt,-0.8%,nt,nt,nt,nt
COc1ccc(C(=O)NCC(=O)OC(C(=O)Nc2cc(C(F)(F)F)ccc2Cl)c2ccccc2)cc1OC (stereo not drawn),nt,-0.5%,nt,nt,nt,nt
Cc1ccc(-c2cn3c(n2)sc2cc(C(=O)NC4CCCc5ccccc54)ccc23)cc1 (stereo not drawn),-2.1%,3.9%,12.0%,nt,-5.2%,nt
